Here are results for five molecules from PubChem BioAssay.

Assay [1] deals with Plasmodium falciparum Sir2 (PF13_0152, Sir2A). Nature of the assay: pfSir2 binders on small-molecule microarrays, primary screen, biochemical, small-molecule microarray, 635 nm fluorescence (AID 1098).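 Note: score merges spot fluorescence intensity with its signal-to-noise ratio.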 Conditions: small-molecule microarray binding, fluorescence 635 nm; higher = more signal.
A short description of assay [2]: small-molecule microarray binders of probe aDKK1, primary screen, biochemical, biotinylated probe, 635/667 nm fluorescence (AID 1099).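 Note: score merges 667nm spot fluorescence with signal to noise across triplicate slides.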 Conditions: higher = more signal.
A short description of assay [3]: small-molecule microarray binders of probe aCHRDL2, primary screen, biochemical, biotinylated probe, 635/667 nm fluorescence (AID 1100). Conditions: higher = more signal.
A short description of assay [4]: splicing luciferase reporter signal modulators, primary screen, spliceosome inhibition project, cell-based, HEK293, splice +/- reporter (AID 1101).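 Note: HEK293 cells carrying a splicing-competent luciferase reporter gene; test concentration not given here.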 The conditions noted are these: luminescence, 24 h, higher = more signal, called active from +8 up or from −8 down.
Assay [5] concerns the target Fibroblast growth factor 10 (Homo sapiens) (UniProt O15520). Put plainly: FGF10 binders on small-molecule microarrays, primary screen, biochemical, small-molecule microarray, 635 nm fluorescence (AID 1102). The conditions noted are these: FGF10 binding, fluorescence 635 nm, higher = more signal.
In assay [6] the test system is glycogen synthase kinase-3 (GSK3A per assay name; protocol says GSK3B). Put plainly: GSK3 binders on small-molecule microarrays, primary screen, biochemical, small-molecule microarray, 635 nm fluorescence, GSK3A (AID 1103). Note: the record names both GSK3A and GSK3B. The conditions noted are these: small-molecule microarray binding, fluorescence 635 nm; higher = more signal.
The target of assay [7] is Epidermal growth factor receptor (Homo sapiens) (UniProt P00533). Nature of the assay: EGFR binders on small-molecule microarrays, primary screen, biochemical, small-molecule microarray, 635 nm fluorescence (AID 1104).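 Note: score merges 667 nm emission intensity with spot signal to noise over triplicate slides.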 The conditions noted are these: EGFR binding, higher = more signal.
Chain of Epidermal growth factor receptor (Homo sapiens) (P00533 whole entry, looked up): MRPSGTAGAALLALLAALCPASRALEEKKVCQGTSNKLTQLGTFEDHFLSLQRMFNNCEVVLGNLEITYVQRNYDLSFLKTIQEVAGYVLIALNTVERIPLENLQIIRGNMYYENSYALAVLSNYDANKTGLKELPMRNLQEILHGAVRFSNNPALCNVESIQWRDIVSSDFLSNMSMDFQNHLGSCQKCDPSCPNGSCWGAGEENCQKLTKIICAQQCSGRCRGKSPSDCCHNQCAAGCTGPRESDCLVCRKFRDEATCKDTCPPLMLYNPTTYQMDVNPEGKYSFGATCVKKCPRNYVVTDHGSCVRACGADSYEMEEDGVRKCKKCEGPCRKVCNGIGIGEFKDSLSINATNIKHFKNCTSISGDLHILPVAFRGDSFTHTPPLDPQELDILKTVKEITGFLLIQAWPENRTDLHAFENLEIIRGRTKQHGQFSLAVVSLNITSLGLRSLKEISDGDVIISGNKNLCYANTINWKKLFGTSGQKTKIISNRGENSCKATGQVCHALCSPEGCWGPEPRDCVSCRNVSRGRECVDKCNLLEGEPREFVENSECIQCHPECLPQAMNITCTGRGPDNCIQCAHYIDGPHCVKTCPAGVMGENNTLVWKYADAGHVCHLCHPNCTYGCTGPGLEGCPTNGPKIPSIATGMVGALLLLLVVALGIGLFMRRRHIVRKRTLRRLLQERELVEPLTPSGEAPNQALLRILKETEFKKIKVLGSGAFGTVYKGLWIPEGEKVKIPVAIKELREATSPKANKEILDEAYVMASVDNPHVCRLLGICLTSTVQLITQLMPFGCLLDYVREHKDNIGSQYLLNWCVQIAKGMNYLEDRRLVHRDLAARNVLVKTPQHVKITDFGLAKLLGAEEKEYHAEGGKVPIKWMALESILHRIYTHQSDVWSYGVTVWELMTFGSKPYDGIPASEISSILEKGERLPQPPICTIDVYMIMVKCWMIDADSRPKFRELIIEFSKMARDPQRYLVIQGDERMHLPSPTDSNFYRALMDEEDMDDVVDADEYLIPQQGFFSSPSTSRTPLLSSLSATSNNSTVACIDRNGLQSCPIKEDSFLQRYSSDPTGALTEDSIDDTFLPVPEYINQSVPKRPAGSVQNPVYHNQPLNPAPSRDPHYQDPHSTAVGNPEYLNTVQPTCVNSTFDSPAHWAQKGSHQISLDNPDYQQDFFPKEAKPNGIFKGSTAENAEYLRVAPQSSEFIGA
Assay [8] deals with Follistatin-related protein 3 (Homo sapiens) (UniProt O95633). Nature of the assay: FSTL3 binders on small-molecule microarrays, primary screen, biochemical, small-molecule microarray, 635 nm fluorescence (AID 1105).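 Note: score merges emission near 667 nm and signal to noise per printed spot across three slides.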 The conditions noted are these: FSTL3 binding, higher = more signal.
Chain of Follistatin-related protein 3 (Homo sapiens) (O95633 whole entry, looked up): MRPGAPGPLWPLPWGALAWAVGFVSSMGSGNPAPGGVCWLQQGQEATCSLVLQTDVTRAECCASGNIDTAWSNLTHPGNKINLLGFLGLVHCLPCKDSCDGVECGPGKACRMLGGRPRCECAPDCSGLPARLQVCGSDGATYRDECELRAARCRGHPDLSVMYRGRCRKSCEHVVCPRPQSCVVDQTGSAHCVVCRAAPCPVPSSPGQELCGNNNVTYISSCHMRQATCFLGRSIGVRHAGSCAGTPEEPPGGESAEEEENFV
Assay [9] has as its target Dickkopf-related protein 1 (Homo sapiens) (UniProt O94907). Nature of the assay: DKK1 binders on small-molecule microarrays, primary screen, biochemical, small-molecule microarray, 635 nm fluorescence scan (AID 1106).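 Note: score merges emission near 667 nm with signal to noise over three replicate slides.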 Conditions: DKK1 binding, higher = more signal.
For assay [10], the system named is Inhibin beta A chain (activin A). Nature of the assay: INHBA (activin A) binders on microarrays, primary screen, biochemical, small-molecule microarray, 635 nm fluorescence scan (AID 1107).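 Note: mouse activin A protein probed at 4.33 µg/mL on printed slides; score merges bound-protein fluorescence near 667 nm with spot signal-to-noise.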 Conditions: small-molecule microarray binding, higher = more signal.
For assay [11], the system named is Human papillomavirus type 1a protein E7 (residues 44-93). Put plainly: HPV1a E7 fragment binders on microarrays, primary screen, biochemical, small-molecule microarray, residues 44-93, 635 nm fluorescence (AID 1108).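 Note: E7 fragment applied at 1 µg/mL in TBST for 1 h at 4 C; score combines spot fluorescence with its signal to noise ratio.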 The conditions noted are these: small-molecule microarray binding, fluorescence 635 nm; higher = more signal.
Assay [12] in a line: modulators of HCV replicon luciferase signal, primary screen, HCV replication inhibitor project, Huh7 cells, luciferase reporter (AID 1109).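 Note: huh7 hepatoma cells harbouring a luciferase neomycin HCV replicon reporter; luciferase luminescence as measure of HCV replicon replication; test concentration not given here.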 Conditions: 48 h, higher = more signal.
In assay [13] the target is Left-right determination factor 2 (Homo sapiens) (UniProt O00292). Nature of the assay: LEFTY2 binders on small-molecule microarrays, primary screen, biochemical, small-molecule microarray, 635 nm fluorescence scan (AID 1110). Conditions: LEFTY2 binding, higher = more signal.
Chain of Left-right determination factor 2 (Homo sapiens) (O00292 whole entry, looked up): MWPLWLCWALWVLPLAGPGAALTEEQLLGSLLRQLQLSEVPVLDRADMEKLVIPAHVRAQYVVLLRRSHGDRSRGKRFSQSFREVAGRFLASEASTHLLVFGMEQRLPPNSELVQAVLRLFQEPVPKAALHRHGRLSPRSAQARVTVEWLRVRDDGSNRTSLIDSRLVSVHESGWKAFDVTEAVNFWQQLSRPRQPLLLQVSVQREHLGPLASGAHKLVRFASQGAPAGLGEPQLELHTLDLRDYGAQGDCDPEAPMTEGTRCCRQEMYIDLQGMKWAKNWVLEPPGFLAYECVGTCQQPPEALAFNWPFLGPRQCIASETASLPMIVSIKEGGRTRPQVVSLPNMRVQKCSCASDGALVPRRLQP
In assay [14] the target is Calmodulin-1 (Homo sapiens) (UniProt P0DP23). Put plainly: CALM1 binders on microarrays, EGTA buffer, profiling panel, biochemical, small-molecule microarray, Cy5-labelled CALM1 (AID 1111).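 Note: labelled calmodulin applied in Tris saline Tween buffer holding calcium plus EGTA and DTT.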 The conditions noted are these: Cy5-CALM1 binding fluorescence, higher = more signal.
For assay [15] the target is unchanged. Put plainly: calcium-bound CALM1 binders on microarrays, profiling panel, artefact control for SMM control-protein annotation, biochemical, small-molecule microarray, Cy5-labelled CALM1, plus calcium (AID 1112).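 Note: score merges spot fluorescence with signal to noise from triplicate slides.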 The conditions noted are these: Cy5-CALM1 binding fluorescence, higher = more signal.
The nature of assay [16]: small-molecule microarray binders of probe aWnt5a, primary screen, biochemical, biotinylated probe, 635/667 nm fluorescence (AID 1113).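 Note: score merges 667 nm fluorescence intensity with signal-to-noise per printed feature.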 The conditions noted are these: higher = more signal.
Assay [17] in a line: small-molecule microarray binders of probe aShh, primary screen, biochemical, biotinylated probe, 635/667 nm fluorescence (AID 1114).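 Note: probe is biotin-labelled aShh protein from a stem cell growth factor screen; measures binding of labelled protein to compounds printed on the slide; score merges feature fluorescence at 667 nm with signal-to-noise.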 Conditions: higher = more signal.
Assay [18] in a line: small-molecule microarray binders of probe aNog, primary screen, biochemical, biotinylated probe, 635/667 nm fluorescence (AID 1115).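 Note: probe is biotinylated aNog protein used at 0.15 µg/mL for 1 h at 4 C; z-score combines 667 nm fluorescence of each spot with its signal to noise.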 Conditions: higher = more signal.
In assay [19] the target is Torsin-1A-interacting protein 1 (Homo sapiens) (UniProt Q5JTV8). Nature of the assay: LAP1 binders from COS7 cell lysate, primary screen, small-molecule microarray, 635/667 nm fluorescence (AID 1116). The conditions noted are these: COS7-hLAP1 lysate binding, 635 nm fluorescence, higher = more signal.
Chain of Torsin-1A-interacting protein 1 (Homo sapiens) (Q5JTV8 whole entry, looked up): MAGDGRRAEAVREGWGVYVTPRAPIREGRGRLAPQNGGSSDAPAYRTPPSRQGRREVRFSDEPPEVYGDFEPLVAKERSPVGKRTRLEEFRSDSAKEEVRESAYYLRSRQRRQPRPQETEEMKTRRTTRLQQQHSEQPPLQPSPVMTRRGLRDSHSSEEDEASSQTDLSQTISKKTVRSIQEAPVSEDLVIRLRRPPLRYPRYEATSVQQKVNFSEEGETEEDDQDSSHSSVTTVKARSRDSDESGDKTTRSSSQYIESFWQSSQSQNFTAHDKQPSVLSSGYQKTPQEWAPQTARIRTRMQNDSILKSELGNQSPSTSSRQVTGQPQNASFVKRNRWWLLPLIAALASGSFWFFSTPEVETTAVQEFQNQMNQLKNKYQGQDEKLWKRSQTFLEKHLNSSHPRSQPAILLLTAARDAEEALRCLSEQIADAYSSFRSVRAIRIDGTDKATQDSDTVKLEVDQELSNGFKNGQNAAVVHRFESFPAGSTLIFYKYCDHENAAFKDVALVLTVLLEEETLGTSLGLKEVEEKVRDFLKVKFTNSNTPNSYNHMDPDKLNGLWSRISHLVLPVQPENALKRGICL
Assay [20] deals with Alpha-bungarotoxin (Bungarus multicinctus) (UniProt P60615). Nature of the assay: alpha-bungarotoxin binders on microarray, profiling panel, artefact control for SMM control protein annotation, biochemical, small-molecule microarray, Alexa647 label, 635/667 nm fluorescence (AID 1117). Conditions: alpha-BTX-A647 binding fluorescence, higher = more signal.
Chain of Alpha-bungarotoxin (Bungarus multicinctus) (P60615 whole entry, looked up): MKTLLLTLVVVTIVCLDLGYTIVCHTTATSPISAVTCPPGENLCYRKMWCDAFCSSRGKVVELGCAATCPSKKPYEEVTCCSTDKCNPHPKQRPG

Active and inactive are the calls of the source.

Chain of Dickkopf-related protein 1 (Homo sapiens) (O94907 whole entry, looked up): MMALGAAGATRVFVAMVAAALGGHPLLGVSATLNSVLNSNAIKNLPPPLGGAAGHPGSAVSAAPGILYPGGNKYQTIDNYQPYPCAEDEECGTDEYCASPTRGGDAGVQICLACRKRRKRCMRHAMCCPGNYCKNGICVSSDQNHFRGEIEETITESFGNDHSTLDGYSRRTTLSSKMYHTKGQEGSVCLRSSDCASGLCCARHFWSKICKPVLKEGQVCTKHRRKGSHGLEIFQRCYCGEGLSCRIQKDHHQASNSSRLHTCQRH
Chain of Fibroblast growth factor 10 (Homo sapiens) (O15520 whole entry, looked up): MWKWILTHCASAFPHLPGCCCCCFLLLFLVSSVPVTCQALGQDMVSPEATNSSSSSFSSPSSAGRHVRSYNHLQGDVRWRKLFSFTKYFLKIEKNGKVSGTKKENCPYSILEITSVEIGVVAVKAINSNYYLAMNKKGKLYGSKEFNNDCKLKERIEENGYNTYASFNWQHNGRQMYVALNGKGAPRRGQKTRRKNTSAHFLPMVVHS

Take `CC(=O)NCCCC[C@@H]1NC(=O)[C@@H]2C[C@H](C(=O)NCCCCN(C)C)[C@H](c3ccc(O)cc3)N2C1=O`: the composite z-score in assay [1] is -0.165; in assay [2], -0.161; in assay [3] it was 0.704; in [5], -0.117; in [6], 0.0247; in [7], -0.588. In addition, the composite z-score was -0.723 in assay [8]; 0.295 in assay [9]; -0.727 in [10]; -0.989 in [11]; -0.594 in [13]; -0.487 in [14]. Further, the composite z-score was 0.367 in assay [15]; -0.124 in assay [16]; -0.214 in [17]; -0.23 in assay [18]; 0.646 in assay [19]; -0.602 in assay [20]. In addition, the z-score in assay [4] was -1.12 (inactive); in [12], -0.581.
Turning to `CCOC(=O)C[C@H]1[C@H](OC(=O)c2ccc(C(=O)c3ccccc3)cc2)[C@@H](NC(=O)C2CCCCC2)c2cc(OCCCO)ccc2N1C(=O)c1ccccc1`, the composite z-score was 0.348 in assay [1]; -0.0675 in assay [2]; -0.0333 in [3]; 0.398 in assay [5]; 0.628 in assay [6]; 0.122 in assay [7]. Also, the composite z-score in assay [8] came out at 0.165; in [9], 0.126; in assay [10], 0.559; in assay [11], 1.34; in assay [13], 0.239; in assay [14], 0.541. Besides, the composite z-score in [15] is -0.0224; in assay [16] it was -0.0346; in [17], 0.0483; in assay [18], -0.158; in assay [19] it was 0.512; in [20] it was 0.745. The z-score in [4] is 0.062 (inactive); in assay [12], -2.27.
Consider `COCCOC(=O)N1C(=O)[C@@]2(c3cc(C#CCCO)ccc31)[C@H](c1ccccc1OCCO)N1[C@H](c3ccccc3)[C@H](c3ccccc3)OC(=O)[C@H]1[C@@H]2C(=O)N1CCN(c2ncccn2)CC1`, for which the composite z-score in [1] stood at 0.55; in assay [2], 0.75; in [3] it was 0.537; in [5], 0.74; in assay [6], 1.22; in assay [7], 0.965. Moreover, the composite z-score in [8] amounted to 1.39; in assay [9], 0.682; in assay [10] it was 0.617; in assay [11], 1.43; in assay [13], 1.15; in assay [14], 1.33. For the same molecule, the composite z-score in assay [15] is 0.569; in assay [16] it was 0.203; in assay [17], 0.141; in assay [18], 0.435; in assay [19] it was 1.16; in assay [20] it was 0.994. Moreover, the z-score in assay [4] is -0.381 (inactive); in assay [12], -1.92.
In the case of `CN1C=C(C(=O)OCCS(C)(=O)=O)C(C(=O)OCCS(C)(=O)=O)=CC(CCCO)=CC1C1CC1` (stereo not given), the composite z-score in [1] was -0.274; in [2], -0.209; in [3], -0.0925; in assay [5] it was 0.428; in assay [6] it was -0.256; in [7], -0.14. Moreover, the composite z-score in assay [8] is 0.0695; in assay [9], -0.596; in assay [10] it was -0.0932; in [11], 0.117; in assay [13], -0.0097; in assay [14], 0.0991. Moreover, the composite z-score in [15] was -0.0416; in assay [16] it was -0.126; in [17], 0.0434; in assay [18] it was 0.257; in assay [19] it was -0.116; in [20], 0.198. Further, the z-score in [4] was 0.788 (inactive); in assay [12], -0.552.
On to `COC(=O)c1ccc(OC)c(/C=C\CC(OC(C)=O)c2ccccc2)c1` (stereo not given), for which the composite z-score was -0.22 in assay [1]; -0.146 in assay [2]; 0.0946 in assay [3]; -0.207 in [5]; 0.147 in [6]; 0.643 in assay [7]. Further, the composite z-score in assay [8] was 0.137; in [9], 0.305; in assay [10], 1.89; in assay [11] it was -0.5; in assay [13], 0.374; in [14] it was 0.461. Besides, the composite z-score was 0.193 in assay [15]; -0.237 in [16]; 0.0668 in assay [17]; -0.397 in assay [18]; -0.129 in [19]; 0.808 in assay [20]. In addition, the z-score in [4] was -0.582 (inactive); in [12] it was -1.14.
